Measured values from the supplement of paper PMC12494721.
Counter-ions that a name gives are not always drawn.

Test system: Klebsiella aerogenes DSM 30053
Assay: growth (OD595) fold change vs plate DMSO controls (fold change (ratio)); higher = more growth
Settings: incubation time: 27 h, anaerobic, 37 °C
Summary of the method: (§1)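 The measure reported is growth, taken as fold change against the median of DMSO controls on the same plate. Anaerobic mGAM cultures in 96-well plates (27 h, 37 °C) were read at 595 nm, blank-subtracted, corrected for compound background using 20 µM compound solutions in water, and multiplied by a calibration factor of 5 to give OD. Any fold change above 1.5 became NA, and 2 biological replicates were averaged.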

SMILES | growth
CCN1CCN(C(=O)N[C@@H](C(=O)N[C@@H]2C(=O)N3C(C(=O)O)=C(CSc4nnnn4C)CS[C@H]23)c2ccc(O)cc2)C(=O)C1=O [Cefoperazone dihydrate] (20 µM) | 0.724
CN(C)CCCN1c2ccccc2CCc2ccccc21 [Imipramine hydrochloride] (20 µM) | 1.08
CCOC(=O)C1=C(C)NC(C)=C(C(=O)OC)C1c1cccc(Cl)c1Cl (stereo unspecified) [Felodipine] (20 µM) | 1.04
CCOC(=O)C1=C(COCCN)NC(C)=C(C(=O)OC)C1c1ccccc1Cl (stereo unspecified) [Amlodipine] (20 µM) | 1
O=C(O)c1cn(C2CC2)c2cc(N3CCNCC3)c(F)cc2c1=O [Ciprofloxacin hydrochloride monohydrate] (20 µM) | 0
Nc1ccn([C@@H]2CS[C@H](CO)O2)c(=O)n1 [Lamivudine] (20 µM) | 0.992
COc1ccc(CCN(C)CCCC(C#N)(c2ccc(OC)c(OC)c2)C(C)C)cc1OC (stereo unspecified) [Verapamil hydrochloride] (20 µM) | 0.758
CC[C@]12CCCN3CCc4c(n(c5ccccc45)[C@@](O)(C(=O)OC)C1)[C@@H]32 [Vincamine] (20 µM) | 1.05
Cc1noc(NS(=O)(=O)c2ccc(N)cc2)c1C [Sulfisoxazole] (20 µM) | 1.02
O=C1CN(/N=C/c2ccc([N+](=O)[O-])o2)C(=O)N1 [Nitrofurantoin] (20 µM) | 0.868
C=C[C@H]1CN2CC[C@H]1C[C@@H]2[C@@H](O)c1ccnc2ccc(OC)cc12 [Quinidine hydrochloride monohydrate] (20 µM) | 0.966
O=C1C(CC[S+]([O-])c2ccccc2)C(=O)N(c2ccccc2)N1c1ccccc1 (stereo unspecified) [Sulfinpyrazone] (20 µM) | 1.04
CCCCCCCCNC(C)C(O)c1ccc(SC(C)C)cc1 (stereo unspecified) [Suloctidil] (20 µM) | 1.06
CC(=O)Nc1ccc(O)cc1 [Acetaminophen] (20 µM) | 0.999
CC(C)(c1cc(Br)c(O)c(Br)c1)c1cc(Br)c(O)c(Br)c1 (20 µM) | 1.05
CCn1cc(C(=O)O)c(=O)c2cc(F)c(N3CCN(C)CC3)cc21 [Pefloxacin] (20 µM) | 0.198

SMILES | growth
Nc1ncn(C2OC(CO)C(O)C2O)c(=O)n1 (stereo unspecified) [Azacytidine-5] (20 µM) | 0.974
COc1cc(Cc2cnc(N)nc2N)cc(OC)c1OC [Trimethoprim] (20 µM) | 0.472
Cc1ccc(NC(=O)c2ccc(CN3CCN(C)CC3)cc2)cc1Nc1nccc(-c2cccnc2)n1 [Imatinib] (20 µM) | 1.05
C[C@H]1[C@H](NC(=O)/C(=N\OC(C)(C)C(=O)O)c2csc(N)n2)C(=O)N1S(=O)(=O)O [Aztreonam] (20 µM) | 0.662
Nc1nc2c(ncn2COCCO)c(=O)[nH]1 [Acyclovir] (20 µM) | 1
CC(C)/N=c1\cc2n(-c3ccc(Cl)cc3)c3ccccc3nc-2cc1Nc1ccc(Cl)cc1 [Clofazimine] (20 µM) | 1.04
Cc1nnc(SCC2=C(C(=O)O)N3C(=O)[C@@H](NC(=O)Cn4cnnn4)[C@H]3SC2)s1 [Cefazolin sodium salt] (20 µM) | 1.13
C[C@H](CS)C(=O)N1CCC[C@H]1C(=O)O [Captopril] (20 µM) | 1
Cc1cnc(NC(=O)C2=C(O)c3ccccc3S(=O)(=O)N2C)s1 [Meloxicam] (20 µM) | 0.98
CC(C)Cc1ccc([C@H](C)C(=O)O)cc1 [(S,+) Ibuprofen] (20 µM) | 1.16
COc1c(N2C[C@@H]3CCCN[C@@H]3C2)c(F)cc2c(=O)c(C(=O)O)cn(C3CC3)c12 [Moxifloxacin] (20 µM) | 0.193
CCN(CC)CCNC(=O)c1ccc(N)cc1 [Procainamide hydrochloride] (20 µM) | 1.2
Clc1ccccc1CN1CCc2sccc2C1 [Ticlopidine hydrochloride] (20 µM) | 0.958
O=C(O)[C@H]1/C(=C/CO)O[C@@H]2CC(=O)N21 [Clavulanate potassium salt] (20 µM) | 0.977
CC(C)(C)CC(C)(C)c1ccc(OCCOCC[N+](C)(C)Cc2ccccc2)cc1 [Benzethonium chloride] (20 µM) | 1.02
CO/N=C(\C(=O)N[C@@H]1C(=O)N2C(C(=O)O)=C(C[N+]3(C)CCCC3)CS[C@H]12)c1csc(N)n1 [Cefepime hydrochloride] (20 µM) | 0.484

Test system: Ruminococcus gnavus DSM 108212
Assay: as above
Settings: incubation time: 27 h, anaerobic, 37 °C
Summary of the method: as §1

SMILES | growth
CN(CCOc1ccc(NS(C)(=O)=O)cc1)CCc1ccc(NS(C)(=O)=O)cc1 [Dofetilide] (20 µM) | 0.827
OC(c1cc(C(F)(F)F)nc2c(C(F)(F)F)cccc12)C1CCCCN1 (stereo unspecified) [Mefloquine hydrochloride] (20 µM) | 1
COc1cc2nc(N3CCN(C(=O)c4ccco4)CC3)nc(N)c2cc1OC [Prazosin hydrochloride] (20 µM) | 0.986
CCc1c2c(nc3ccc(OC(=O)N4CCC(N5CCCCC5)CC4)cc13)-c1cc3c(c(=O)n1C2)COC(=O)[C@]3(O)CC [Irinotecan hydrochloride trihydrate] (20 µM) | 1.06
O=C(O)CCNC(=O)c1ccccc1 [Betamipron] (20 µM) | 0.512
CCN1CCN(C(=O)N[C@@H](C(=O)N[C@@H]2C(=O)N3C(C(=O)O)=C(CSc4nnnn4C)CS[C@H]23)c2ccc(O)cc2)C(=O)C1=O [Cefoperazone dihydrate] (20 µM) | 0.0225
CN(C)CCCN1c2ccccc2CCc2ccccc21 [Imipramine hydrochloride] (20 µM) | 1.34
CCOC(=O)C1=C(C)NC(C)=C(C(=O)OC)C1c1cccc(Cl)c1Cl (stereo unspecified) [Felodipine] (20 µM) | 0.215
CCOC(=O)C1=C(COCCN)NC(C)=C(C(=O)OC)C1c1ccccc1Cl (stereo unspecified) [Amlodipine] (20 µM) | 1.1
O=C(O)c1cn(C2CC2)c2cc(N3CCNCC3)c(F)cc2c1=O [Ciprofloxacin hydrochloride monohydrate] (20 µM) | 0.342
Nc1ccn([C@@H]2CS[C@H](CO)O2)c(=O)n1 [Lamivudine] (20 µM) | 0.831
COc1ccc(CCN(C)CCCC(C#N)(c2ccc(OC)c(OC)c2)C(C)C)cc1OC (stereo unspecified) [Verapamil hydrochloride] (20 µM) | 1.01
CC[C@]12CCCN3CCc4c(n(c5ccccc45)[C@@](O)(C(=O)OC)C1)[C@@H]32 [Vincamine] (20 µM) | 0.949
Cc1noc(NS(=O)(=O)c2ccc(N)cc2)c1C [Sulfisoxazole] (20 µM) | 1.13
C=C[C@H]1CN2CC[C@H]1C[C@@H]2[C@@H](O)c1ccnc2ccc(OC)cc12 [Quinidine hydrochloride monohydrate] (20 µM) | 0.981
O=C1C(CC[S+]([O-])c2ccccc2)C(=O)N(c2ccccc2)N1c1ccccc1 (stereo unspecified) [Sulfinpyrazone] (20 µM) | 1.06
CC(=O)Nc1ccc(O)cc1 [Acetaminophen] (20 µM) | 0.921
CCn1cc(C(=O)O)c(=O)c2cc(F)c(N3CCN(C)CC3)cc21 [Pefloxacin] (20 µM) | 1.13
Cc1ccc(NC(=O)c2ccc(CN3CCN(C)CC3)cc2)cc1Nc1nccc(-c2cccnc2)n1 [Imatinib] (20 µM) | 1.17
C[C@H]1[C@H](NC(=O)/C(=N\OC(C)(C)C(=O)O)c2csc(N)n2)C(=O)N1S(=O)(=O)O [Aztreonam] (20 µM) | 1.04
Nc1nc2c(ncn2COCCO)c(=O)[nH]1 [Acyclovir] (20 µM) | 1.42
Cc1nnc(SCC2=C(C(=O)O)N3C(=O)[C@@H](NC(=O)Cn4cnnn4)[C@H]3SC2)s1 [Cefazolin sodium salt] (20 µM) | 0.0483
C[C@H](CS)C(=O)N1CCC[C@H]1C(=O)O [Captopril] (20 µM) | 0.851
Cc1cnc(NC(=O)C2=C(O)c3ccccc3S(=O)(=O)N2C)s1 [Meloxicam] (20 µM) | 0.801
CC(C)Cc1ccc([C@H](C)C(=O)O)cc1 [(S,+) Ibuprofen] (20 µM) | 0.974
COc1c(N2C[C@@H]3CCCN[C@@H]3C2)c(F)cc2c(=O)c(C(=O)O)cn(C3CC3)c12 [Moxifloxacin] (20 µM) | 0.00485
CCN(CC)CCNC(=O)c1ccc(N)cc1 [Procainamide hydrochloride] (20 µM) | 0.827
Clc1ccccc1CN1CCc2sccc2C1 [Ticlopidine hydrochloride] (20 µM) | 1.18
CO/N=C(\C(=O)N[C@@H]1C(=O)N2C(C(=O)O)=C(C[N+]3(C)CCCC3)CS[C@H]12)c1csc(N)n1 [Cefepime hydrochloride] (20 µM) | 0
